Inconclusive results are not listed. Unmarked numbers belong to inactive results. Calls of active or inactive are those of the source. Calls follow the shape of the dose curve; as a rule, active = well fitted curve in either direction with a large enough effect (not every such curve was filed as active); inconclusive = small, poorly fitted or top-dose-only effect, or another doubt; inactive = flat fitted curve, though single readings scatter.
experiment: NFAT Signaling Pathway (AID 444); conditions: Jurkat NFAT-bla M1, carbachol, beta-lactamase ratio, 5 h; at 38 µM (top of the series);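 also: carbachol stimulus at about its EC50 of 1 µM final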
Outline: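 Jurkat cells carrying an NFAT-driven β-lactamase reporter and co-transfected muscarinic M1 receptor were treated with compound plus carbachol (1 uM final, an EC50 level) for 5 h at 37 °C. CCF4 loading followed for 1 h at RT; 460/530 nm ratio gave %activity.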
% is scaled to controls: 0 for no effect and ±100 for the full control effect.

Structure (SMILES) | activity change, negative = inhibition
O=C(O)c1nn(Cc2ccc(Cl)cc2Cl)c2ccccc12 | -9.69%
c1ccc2nc(N3CCNCC3)ccc2c1 | -5.87%
C[C@H](N)[C@H](O)c1ccc(O)c(O)c1 | 1.06%
COc1ccc(C(=O)N2CCCC2=O)cc1 | 11.8%
NC(=O)CN1CCCC1=O | 1.7%
CCCCCCCCC(=O)NCc1ccc(O)c(OC)c1 | 6.44%

experiment: Stat Signaling Pathway (AID 446); conditions: ME-180 SIE beta-lactamase reporter, IL-6 stimulated, 5 h; series mostly up to 17.2 µM; activity, negative = inhibition: at the top concentration;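 also: ME-180 cervical cancer cells given 40 pM IL-6 alongside compound; SIE-controlled beta-lactamase reporter measured as 460/530 nm FRET emission ratio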
Outline: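 Screening format detects activators and inhibitors alike: ME-180 SIE-bla cells stimulated at 40 pM IL-6 for 5 hrs with compound, then dual-emission beta-lactamase read at 405 nm excitation.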

Structure (SMILES) | activity, negative = inhibition | outcome
CCC(=O)O[C@H]1CC[C@H]2[C@@H]3CCC4=CC(=O)CC[C@]4(C)[C@H]3CC[C@]12C | 7.18% | –
COP(=O)(OC)C(O)C(Cl)(Cl)Cl (stereo not given) | -9.68% | –
COc1ccc(CN2CCNCC2)c(OC)c1OC | -0.34% | –
OC(c1ccccc1)(c1ccccc1)C1CCNCC1 | 9.91% | –
c1ccc2nc(N3CCNCC3)ccc2c1 | – | inactive
C[C@H](N)[C@H](O)c1ccc(O)c(O)c1 | – | inactive
COc1ccc(C(=O)N2CCCC2=O)cc1 | – | inactive
CC(C)[N+](C)(CCC(C(N)=O)(c1ccccc1)c1ccccc1)C(C)C | 1.4% | –
C[N+]1(C)[C@@H]2CC[C@H]1CC(OC(=O)C(CO)c1ccccc1)C2 (stereo not given in full) | – | inactive
NC(=O)CN1CCCC1=O | – | inactive
CN1[C@@H]2CC[C@H]1CC(OC(=O)c1cc(Cl)cc(Cl)c1)C2 (stereo not given in full) | -22.9% [at 38 µM] | –
COC(=O)C1=CCCN(C)C1 | – | inactive
CCCCCCCCC(=O)NCc1ccc(O)c(OC)c1 | 16.9% [at 38 µM] | –
O=C(CCCN1CCC(n2c(=O)[nH]c3ccccc32)CC1)c1ccc(F)cc1 | 0.908% | –

From PubChem BioAssay (NCATS)
